The values that follow come from PubChem BioAssay (NCATS).

Results filed as inconclusive are left out. Entries that show only a call come without a potency. A number with no mark means an inactive call. The source made the active and inactive calls. Calls follow the shape of the dose curve; as a rule, active = well fitted inhibition curve with a large enough effect; inconclusive = small, poorly fitted or top-dose-only effect; inactive = flat fitted curve, though single readings scatter.

For experiment [1], the target named is Calcium and integrin-binding protein 1 (Homo sapiens) (UniProt Q99828). Kind of experiment: Primary qHTS for Identification of Calcium Integrin Binding Protein 1 (CIB1) Competitor (AID 1508620).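 Also: GST tagged CIB1 binding a fluorescein labelled alphaIIb integrin peptide tracer; top concentration of the series differs between compounds.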 The method in brief:
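Fluorescence polarization competition: GST-tagged CIB1 (1 uM final) preincubated with compound 15 min at room temperature, then FITC-labelled alphaIIb peptide (100 nM final) added. After 15 min at room temperature, polarization read at Ex 480/Em 540.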
For orientation: In qHTS, concentration-response curves come from the screen itself.

Experiment [2] is described as follows: Primary qHTS for inhibitors of nuclear receptor binding SET domain protein 2 (NSD2) in an isogenic RCH-ACV NSD2 p.E1099K mutant (9B) (AID 1645876). Also: nearly all actives have a fitted effect of over 70% in size. Also: potency is read from the fitted curve at half-maximal effect.

Sequence of Calcium and integrin-binding protein 1 (Homo sapiens) (Q99828 whole entry, looked up): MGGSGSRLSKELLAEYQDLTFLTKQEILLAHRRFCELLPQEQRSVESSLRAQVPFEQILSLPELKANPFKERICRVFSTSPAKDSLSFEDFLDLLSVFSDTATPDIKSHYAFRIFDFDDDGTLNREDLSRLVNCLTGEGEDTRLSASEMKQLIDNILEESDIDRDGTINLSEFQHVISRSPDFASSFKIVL

`COC(=O)c1ccc(OC(CO)C(O)c2ccc(O)c(OC)c2)c(OC)c1` (centres undefined): the Potency entry in experiment [1] and in experiment [2] was “inactive” each time.
Turning to `COc1c2c(c(C)c3c1C(=O)OC3)O[C@@]1(C)CCC3(C(C)(C)O)OC(=O)CC[C@]3(C)[C@H]1C2` (some centres undefined), the Potency entry in experiment [1] and in experiment [2] was “inactive” each time.
Regarding `CC1(C)CC[C@]2(C(=O)O[C@@H]3O[C@H](CO)[C@@H](O)[C@H](O)[C@H]3O)CC[C@]3(C)C(=CCC4[C@@]5(C)CC[C@H](O[C@@H]6O[C@H](C(=O)O)[C@@H](O)[C@H](O[C@@H]7O[C@H](CO)[C@H](O)[C@H](O)[C@H]7O)[C@H]6O)C(C)(C)C5CC[C@]43C)C2C1` (some centres undefined), the Potency entry in experiment [1] is “inactive”. Further, the activity change, negative = viability loss in experiment [2] is -8.36% [at 9.23 µM].
In the case of `C[C@@H]1CC[C@]2(C(=O)O[C@@H]3O[C@H](CO)[C@@H](O)[C@H](O)[C@H]3O)CC[C@]3(C)C(=CCC4[C@@]5(C)C[C@@H](O)[C@H](O)[C@@](C)(C(=O)O[C@H]6[C@H](O)C[C@@]7(C)C(CC[C@]8(C)C7CC=C7[C@H]9[C@](C(=O)O[C@@H]%10O[C@H](CO)[C@@H](O)[C@H](O)[C@H]%10O)(CC[C@@H](C)[C@@]9(C)O)CC[C@]78C)[C@@]6(CO)C(=O)O)C5CC[C@]43C)[C@@H]2[C@]1(C)O` (some centres undefined), the activity change, negative = inhibition in experiment [1] is 3.8% [at 12.4 µM]. For the same compound, in experiment [2], the outcome is “inactive [at 9.23 µM]”.
For `O=C(c1ccc2nccnc2c1)N1CCCCC1`, the Potency entry in experiment [1] and in experiment [2] was “inactive” each time.
For the compound `COc1ccc(/C=C/C(=O)O[C@@H]2[C@@H](O)[C@H](C)O[C@@H](O[C@H]3[C@@H]4C=CO[C@@H](O[C@H]5O[C@@H](CO)[C@H](O)[C@@H](O)[C@@H]5O)[C@@H]4[C@@]4(CO)O[C@@H]34)[C@@H]2OC(C)=O)cc1`, the Potency result in experiment [1] and in experiment [2] was “inactive” each time.
On to `CC1=C(CCC(C)CC(=O)O)[C@@]2(C)CCCC(C)(C)C2CC1=O` (some centres undefined), for which the Potency entry in experiment [1] and in experiment [2] was “inactive” each time.
Consider `CC(=O)OC1C[C@@]2(C)[C@@H](CC[C@@H](C)[C@]23Cc2c(O)cc4c(c2O3)CNC4=O)C(C)(C)[C@@H]1O` (some centres undefined), for which the Potency entry in experiment [1] and in experiment [2] was “inactive” in each case.
Regarding `COC(=O)C1=CO[C@@H](O[C@@H]2O[C@H](CO)[C@@H](O)[C@H](O)[C@H]2O)[C@@H]2[C@@](C)(O)[C@@H](OC(=O)/C=C/c3ccc(O)cc3)C[C@]12O`, the Potency entry in experiment [1] and in experiment [2] was “inactive” each time.
Regarding `OC[C@H]1O[C@@H](Oc2ccccc2)[C@H](O)[C@@H](O)[C@@H]1O`, the Potency result in experiment [1] and in experiment [2] was “inactive” each time.
With `CC(O)/C=C/C1C(C)C(O[C@@H]2O[C@H](CO)[C@@H](O)[C@H](O)[C@H]2O)C(O)CC1(C)C` (some centres undefined), the Potency entry in experiment [1] and in experiment [2] was “inactive” each time.
Regarding `C/C=C/C=C/C(O)=C1\C(O)=C(C)C(=O)[C@@]2(C)OC(=O)[C@@](C)(NC(=O)/C=C/C(=O)O)[C@@H]12`, the Potency entry in experiment [1] and in experiment [2] was “inactive” throughout.
Take `CC(C)=CCC/C(C)=C/CO[C@@H]1O[C@H](CO)[C@@H](O)[C@H](O)[C@H]1O`: the Potency entry in experiment [1] and in experiment [2] was “inactive” throughout.
With `C=C1C(OC(C)=O)CCC2(C)CC3(OC)OC(=O)C(C)=C3CC12` (centres undefined), the Potency result in experiment [1] and in experiment [2] was “inactive” in each case.
On to `CCCCNc1ncc2c(-c3ccc(F)cc3)nn(CC3CCC(N)CC3)c2n1` (centres undefined), for which the Potency result in experiment [1] was “inactive”. Besides, the Potency in experiment [2] is 2240 nM (active).
In the case of `C[C@H](C/C=C/C(C)(C)O)[C@H]1CC[C@@]2(C)[C@@H]3[C@@H](O[C@@H]4O[C@H](CO)[C@@H](O)[C@H](O)[C@H]4O)C=C4C(CC[C@H](O)C4(C)C)[C@]3(C=O)CC[C@]12C` (some centres undefined), the Potency entry in experiment [1] and in experiment [2] was “inactive” throughout.
As for `CC(=O)O[C@@H]1[C@@H](O)[C@H](C)O[C@@H](O[C@H]2[C@@H]3C=CO[C@@H](O[C@@H]4O[C@H](CO)[C@@H](O)[C@H](O)[C@H]4O)[C@@H]3[C@@]3(CO)O[C@@H]23)[C@@H]1OC(=O)/C=C/c1ccccc1`, the Potency entry in experiment [1] and in experiment [2] was “inactive” throughout.
For the compound `Cc1ccc(C(=O)N(CCCN)C(c2nc3cc(Cl)ccc3c(=O)n2Cc2ccccc2)C(C)C)cc1` (centres undefined), the Potency entry in experiment [1] was “inactive”. Further, the Potency in experiment [2] was 5.8 nM (active).
The matching figures for `COC(=O)/C=C/C12COC(C)(C)C1C(O)C(OC(C)=O)C1(C)C2CCC2(C)C(c3ccoc3)OC(=O)C3OC321` (centres undefined): “inactive” and “inactive”.
Regarding `CC(=O)CC1CCC(C(C)C(=O)OCC(O)CO)O1` (centres undefined), the Potency entry in experiment [1] and in experiment [2] was “inactive” in each case.
Take `C[C@@H]1CC[C@]2(C(=O)O)CC[C@]3(C)C(=CCC4[C@@]5(C)CC[C@H](O)C(C)(C)C5C(O)C[C@]43C)[C@@H]2[C@]1(C)O` (some centres undefined): the Potency entry in experiment [1] and in experiment [2] was “inactive” throughout.
Take `C[C@@H]1C[C@@H]([C@@H](O)C(C)(C)O)O[C@H]2C[C@@]3(C)C(=C12)C[C@H](O)[C@H]1[C@@]2(C)CCC(=O)C(C)(C)C2CC[C@@]13C` (some centres undefined): the Potency entry in experiment [1] and in experiment [2] was “inactive” throughout.
